Reference: ChEMBL document CHEMBL2218924, “A broad activity screen in support of a chemogenomic map for kinase signalling research and drug discovery” (Biochem J, 2013)

Columns and labels:
[1] = target: T1, Ephrin type-B receptor 1 (Homo sapiens) (UniProt P54762); details: at 10 µM
T1 sequence (whole entry): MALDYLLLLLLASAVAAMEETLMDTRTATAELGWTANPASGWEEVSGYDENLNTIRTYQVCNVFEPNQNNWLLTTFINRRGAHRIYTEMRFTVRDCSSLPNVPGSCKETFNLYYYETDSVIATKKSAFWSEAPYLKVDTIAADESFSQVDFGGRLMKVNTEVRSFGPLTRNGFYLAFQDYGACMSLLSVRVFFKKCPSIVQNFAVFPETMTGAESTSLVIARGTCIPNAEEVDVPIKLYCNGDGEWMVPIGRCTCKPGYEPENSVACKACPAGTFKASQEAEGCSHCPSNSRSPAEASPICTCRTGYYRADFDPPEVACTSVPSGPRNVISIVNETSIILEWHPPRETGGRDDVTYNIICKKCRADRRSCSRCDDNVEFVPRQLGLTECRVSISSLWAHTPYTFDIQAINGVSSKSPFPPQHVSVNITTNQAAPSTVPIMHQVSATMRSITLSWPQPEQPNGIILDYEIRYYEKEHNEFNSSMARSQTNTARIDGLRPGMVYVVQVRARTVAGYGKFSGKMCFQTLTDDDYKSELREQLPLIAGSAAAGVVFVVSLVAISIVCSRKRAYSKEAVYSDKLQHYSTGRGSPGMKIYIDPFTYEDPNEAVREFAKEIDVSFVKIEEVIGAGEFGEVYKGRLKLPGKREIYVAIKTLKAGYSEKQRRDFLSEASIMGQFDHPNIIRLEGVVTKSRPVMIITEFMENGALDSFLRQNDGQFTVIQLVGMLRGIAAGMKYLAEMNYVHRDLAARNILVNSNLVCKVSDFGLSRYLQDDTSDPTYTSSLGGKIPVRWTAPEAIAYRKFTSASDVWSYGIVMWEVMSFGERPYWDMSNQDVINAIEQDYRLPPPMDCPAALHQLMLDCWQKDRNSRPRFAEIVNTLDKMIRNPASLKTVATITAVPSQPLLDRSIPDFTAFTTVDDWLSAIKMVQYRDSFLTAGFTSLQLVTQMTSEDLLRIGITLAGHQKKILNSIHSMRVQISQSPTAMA

[2] = target: T2, Ephrin type-B receptor 3 (Homo sapiens) (UniProt P54753); details: at 10 µM
T2 sequence (whole entry): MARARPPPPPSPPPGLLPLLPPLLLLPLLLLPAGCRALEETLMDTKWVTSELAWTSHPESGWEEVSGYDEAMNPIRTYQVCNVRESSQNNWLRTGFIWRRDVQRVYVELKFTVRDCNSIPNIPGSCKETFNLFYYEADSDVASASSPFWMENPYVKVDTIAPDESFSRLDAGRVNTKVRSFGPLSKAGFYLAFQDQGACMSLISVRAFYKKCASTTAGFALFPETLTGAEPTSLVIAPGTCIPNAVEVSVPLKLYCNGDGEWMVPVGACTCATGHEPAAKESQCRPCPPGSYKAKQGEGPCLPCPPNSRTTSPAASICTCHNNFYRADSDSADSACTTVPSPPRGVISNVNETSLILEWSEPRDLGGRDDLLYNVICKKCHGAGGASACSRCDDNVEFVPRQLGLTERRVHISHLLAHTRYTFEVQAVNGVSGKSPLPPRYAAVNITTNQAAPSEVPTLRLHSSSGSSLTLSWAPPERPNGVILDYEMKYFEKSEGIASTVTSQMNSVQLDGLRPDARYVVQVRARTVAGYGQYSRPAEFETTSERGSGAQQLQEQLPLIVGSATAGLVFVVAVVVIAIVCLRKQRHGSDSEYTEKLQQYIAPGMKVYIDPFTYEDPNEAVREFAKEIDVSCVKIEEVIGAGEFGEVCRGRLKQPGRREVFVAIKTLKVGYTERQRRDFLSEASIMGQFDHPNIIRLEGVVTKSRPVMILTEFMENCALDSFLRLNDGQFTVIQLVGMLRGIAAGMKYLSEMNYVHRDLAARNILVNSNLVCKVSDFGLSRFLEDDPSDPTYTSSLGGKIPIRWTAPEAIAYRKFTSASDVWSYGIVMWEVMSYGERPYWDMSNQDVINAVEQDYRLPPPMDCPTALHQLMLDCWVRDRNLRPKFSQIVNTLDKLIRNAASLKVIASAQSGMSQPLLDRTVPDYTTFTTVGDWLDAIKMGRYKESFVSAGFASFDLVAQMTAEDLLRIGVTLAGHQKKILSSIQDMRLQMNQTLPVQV

[3] = target: Receptor tyrosine-protein kinase erbB-4 (Homo sapiens) (UniProt Q15303); details: at 1 µM
[4] = target: T3, Ephrin type-B receptor 2 (Homo sapiens) (UniProt P29323); details: at 1 µM
T3 sequence (whole entry): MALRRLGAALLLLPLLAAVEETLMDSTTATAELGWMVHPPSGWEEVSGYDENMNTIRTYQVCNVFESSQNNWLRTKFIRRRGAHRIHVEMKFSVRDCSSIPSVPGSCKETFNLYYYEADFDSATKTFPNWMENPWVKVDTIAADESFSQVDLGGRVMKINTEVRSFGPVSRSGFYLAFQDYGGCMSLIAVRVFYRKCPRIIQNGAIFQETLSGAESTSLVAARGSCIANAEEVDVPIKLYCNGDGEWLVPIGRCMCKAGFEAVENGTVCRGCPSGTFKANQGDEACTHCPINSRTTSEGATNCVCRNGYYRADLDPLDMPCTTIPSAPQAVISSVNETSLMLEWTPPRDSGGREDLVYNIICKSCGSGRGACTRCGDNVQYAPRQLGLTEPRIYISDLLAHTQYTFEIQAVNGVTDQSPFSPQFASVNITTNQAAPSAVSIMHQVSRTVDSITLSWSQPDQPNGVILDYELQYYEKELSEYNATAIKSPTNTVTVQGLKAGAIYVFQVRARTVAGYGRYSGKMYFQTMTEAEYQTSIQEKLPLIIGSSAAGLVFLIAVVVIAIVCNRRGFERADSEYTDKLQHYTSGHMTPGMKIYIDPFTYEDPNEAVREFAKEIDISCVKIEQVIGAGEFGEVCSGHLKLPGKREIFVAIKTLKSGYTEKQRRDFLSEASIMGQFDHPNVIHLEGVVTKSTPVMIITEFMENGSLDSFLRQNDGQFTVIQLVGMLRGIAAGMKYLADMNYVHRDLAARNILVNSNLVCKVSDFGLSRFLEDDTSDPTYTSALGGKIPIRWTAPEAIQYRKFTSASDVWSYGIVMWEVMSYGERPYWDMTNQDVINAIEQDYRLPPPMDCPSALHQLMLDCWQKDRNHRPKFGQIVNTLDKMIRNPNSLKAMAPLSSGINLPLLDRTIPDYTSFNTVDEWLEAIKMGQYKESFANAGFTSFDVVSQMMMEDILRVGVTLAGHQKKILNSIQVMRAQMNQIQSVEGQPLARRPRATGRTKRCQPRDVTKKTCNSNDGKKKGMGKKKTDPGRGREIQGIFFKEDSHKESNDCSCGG

[5] = target: T3, Ephrin type-B receptor 2 (Homo sapiens); details: at 10 µM
[6] = target: T2, Ephrin type-B receptor 3 (Homo sapiens); details: at 1 µM
[7] = target: T4, Ephrin type-B receptor 4 (Homo sapiens) (UniProt P54760); details: at 1 µM
T4 sequence (whole entry): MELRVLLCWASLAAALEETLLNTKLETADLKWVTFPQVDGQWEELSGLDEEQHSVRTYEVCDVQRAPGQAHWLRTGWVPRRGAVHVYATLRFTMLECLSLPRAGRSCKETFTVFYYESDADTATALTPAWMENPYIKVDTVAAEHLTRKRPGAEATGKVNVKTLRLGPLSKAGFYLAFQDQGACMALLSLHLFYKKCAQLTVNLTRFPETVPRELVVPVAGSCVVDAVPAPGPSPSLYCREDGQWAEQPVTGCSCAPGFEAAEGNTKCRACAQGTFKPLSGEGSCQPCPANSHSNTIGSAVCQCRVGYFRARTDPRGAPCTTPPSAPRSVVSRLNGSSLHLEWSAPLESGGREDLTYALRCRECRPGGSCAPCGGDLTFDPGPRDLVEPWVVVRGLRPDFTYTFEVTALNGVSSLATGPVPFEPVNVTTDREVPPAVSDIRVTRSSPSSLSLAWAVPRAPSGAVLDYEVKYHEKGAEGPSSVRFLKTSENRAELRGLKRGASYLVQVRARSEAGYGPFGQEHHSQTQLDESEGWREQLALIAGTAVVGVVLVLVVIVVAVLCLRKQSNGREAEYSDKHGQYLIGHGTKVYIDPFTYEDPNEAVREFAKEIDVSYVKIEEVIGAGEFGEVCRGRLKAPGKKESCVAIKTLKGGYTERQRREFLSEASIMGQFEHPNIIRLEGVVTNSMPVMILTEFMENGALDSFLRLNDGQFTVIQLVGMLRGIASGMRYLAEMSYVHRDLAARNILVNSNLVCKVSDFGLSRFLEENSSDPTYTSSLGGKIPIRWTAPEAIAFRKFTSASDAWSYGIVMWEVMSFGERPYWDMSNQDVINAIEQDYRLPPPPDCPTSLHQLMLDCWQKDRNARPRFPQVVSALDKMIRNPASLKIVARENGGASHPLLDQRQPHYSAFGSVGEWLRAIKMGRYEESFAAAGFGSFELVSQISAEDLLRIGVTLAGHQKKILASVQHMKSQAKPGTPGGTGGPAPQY

[8] = target: T4, Ephrin type-B receptor 4 (Homo sapiens); details: at 10 µM
[9] = target: Receptor tyrosine-protein kinase erbB-4 (Homo sapiens) (UniProt Q15303); details: at 10 µM
[10] = target: Focal adhesion kinase 1 (Homo sapiens) (UniProt Q05397); details: at 1 µM
Chain of Focal adhesion kinase 1 (Homo sapiens) (Q05397 2-1052 limits assumed): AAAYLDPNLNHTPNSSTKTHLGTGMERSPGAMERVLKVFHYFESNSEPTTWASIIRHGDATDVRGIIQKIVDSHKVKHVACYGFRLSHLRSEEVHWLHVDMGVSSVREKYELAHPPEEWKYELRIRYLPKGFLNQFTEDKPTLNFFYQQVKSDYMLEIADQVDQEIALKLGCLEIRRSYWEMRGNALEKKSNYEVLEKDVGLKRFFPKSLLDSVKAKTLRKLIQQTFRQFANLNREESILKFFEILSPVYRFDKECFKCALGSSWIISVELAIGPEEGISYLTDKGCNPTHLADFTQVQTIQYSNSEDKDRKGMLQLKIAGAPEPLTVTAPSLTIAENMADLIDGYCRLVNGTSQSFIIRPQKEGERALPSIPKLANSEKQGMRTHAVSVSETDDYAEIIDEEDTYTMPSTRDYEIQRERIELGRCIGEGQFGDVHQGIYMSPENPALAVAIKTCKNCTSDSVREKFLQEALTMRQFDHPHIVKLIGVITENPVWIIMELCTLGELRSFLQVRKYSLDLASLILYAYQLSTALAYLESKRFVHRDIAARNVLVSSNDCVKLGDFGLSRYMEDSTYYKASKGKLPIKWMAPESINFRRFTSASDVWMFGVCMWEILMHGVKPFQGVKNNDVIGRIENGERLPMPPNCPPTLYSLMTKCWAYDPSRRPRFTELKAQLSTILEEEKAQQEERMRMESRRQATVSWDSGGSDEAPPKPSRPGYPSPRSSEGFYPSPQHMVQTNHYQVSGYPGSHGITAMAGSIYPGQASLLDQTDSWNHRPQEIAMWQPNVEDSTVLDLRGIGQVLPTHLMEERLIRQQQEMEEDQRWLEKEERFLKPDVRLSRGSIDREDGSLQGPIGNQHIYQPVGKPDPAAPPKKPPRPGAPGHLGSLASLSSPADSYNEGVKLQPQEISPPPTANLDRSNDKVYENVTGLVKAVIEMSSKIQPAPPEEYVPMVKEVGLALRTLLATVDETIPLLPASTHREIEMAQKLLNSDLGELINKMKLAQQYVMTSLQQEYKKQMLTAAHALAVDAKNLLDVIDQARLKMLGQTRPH

Chain of Receptor tyrosine-protein kinase erbB-4 (Homo sapiens) (Q15303 whole entry): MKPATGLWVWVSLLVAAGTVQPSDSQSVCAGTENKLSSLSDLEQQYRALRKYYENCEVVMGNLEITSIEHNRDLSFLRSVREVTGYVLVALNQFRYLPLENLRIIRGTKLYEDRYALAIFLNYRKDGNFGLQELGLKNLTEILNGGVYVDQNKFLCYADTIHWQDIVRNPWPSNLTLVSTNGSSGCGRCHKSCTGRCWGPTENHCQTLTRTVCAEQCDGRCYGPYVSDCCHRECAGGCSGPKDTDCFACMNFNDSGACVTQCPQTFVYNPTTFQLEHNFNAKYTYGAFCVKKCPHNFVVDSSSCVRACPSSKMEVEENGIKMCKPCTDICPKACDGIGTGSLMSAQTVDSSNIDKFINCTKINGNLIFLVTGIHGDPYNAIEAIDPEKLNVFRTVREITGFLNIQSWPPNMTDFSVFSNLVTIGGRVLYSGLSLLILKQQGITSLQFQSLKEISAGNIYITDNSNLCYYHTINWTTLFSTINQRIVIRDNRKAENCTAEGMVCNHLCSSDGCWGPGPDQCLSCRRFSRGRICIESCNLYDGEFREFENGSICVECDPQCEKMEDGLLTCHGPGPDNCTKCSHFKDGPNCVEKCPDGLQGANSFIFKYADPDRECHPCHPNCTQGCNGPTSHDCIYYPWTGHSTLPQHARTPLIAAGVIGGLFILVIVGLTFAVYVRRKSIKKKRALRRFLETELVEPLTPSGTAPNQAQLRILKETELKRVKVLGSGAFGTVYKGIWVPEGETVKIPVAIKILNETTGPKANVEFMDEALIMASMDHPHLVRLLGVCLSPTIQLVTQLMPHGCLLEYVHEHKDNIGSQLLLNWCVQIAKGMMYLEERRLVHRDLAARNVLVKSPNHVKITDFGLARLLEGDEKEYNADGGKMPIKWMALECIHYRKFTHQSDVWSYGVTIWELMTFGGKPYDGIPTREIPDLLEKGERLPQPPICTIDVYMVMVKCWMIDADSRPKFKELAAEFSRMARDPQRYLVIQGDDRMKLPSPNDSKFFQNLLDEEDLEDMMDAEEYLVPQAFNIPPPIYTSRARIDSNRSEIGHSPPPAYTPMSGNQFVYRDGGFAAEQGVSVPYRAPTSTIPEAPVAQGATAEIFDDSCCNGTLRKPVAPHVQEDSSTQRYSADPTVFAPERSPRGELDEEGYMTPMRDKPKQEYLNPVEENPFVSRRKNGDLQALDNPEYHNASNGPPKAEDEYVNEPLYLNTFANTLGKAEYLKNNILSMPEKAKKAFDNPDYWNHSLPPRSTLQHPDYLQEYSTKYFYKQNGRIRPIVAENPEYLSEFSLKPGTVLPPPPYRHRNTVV

Compound	residual activity [1] [%]	residual activity [2] [%]	residual activity [3] [%]	residual activity [4] [%]	residual activity [5] [%]	residual activity [6]	residual activity [7] [%]	residual activity [8] [%]	residual activity [9] [%]	residual activity [10] [%]
Cc1cncc2cccc(S(=O)(=O)N3CCCN(C(=O)CN)C[C@H]3C)c12	31	128	89							
Nc1n[nH]c2nnc(-c3c(-c4ccccc4)nn4ccccc34)cc12	87	104	81	117	110	101% (inactive)	83	67	57	96
CC(C)n1cnc2c(NCc3ccccc3)nc(NCCCO)nc21	79	104	52	111	115	121% (inactive)	100	88	45	97
COc1cc2ncnc(Nc3ccc(NC(=O)c4ccccc4)cc3)c2cc1OC	83		35						6	142
Cn1cnc2cc3c(Nc4cccc(Br)c4)ncnc3cc21	42	123	72	77	5	110% (inactive)	31	4	75	82
Cc1nc2cc3nc(-c4cccs4)cnc3cc2n1C	91	124	116	117	107	107% (inactive)	108	119	113	80
O=C(Nc1cccc(Nc2cc(Nc3cccc(C(F)(F)F)c3)ncn2)c1)C1CC1	69	100	71	101	99	90% (inactive)	97	82	88	130
O=c1c2ccccc2[nH]c(=S)n1CCN1CCC(=C(c2ccc(F)cc2)c2ccc(F)cc2)CC1	90	107	102			112% (inactive)	99	121	66	135
CNc1cc2c(Nc3cccc(Br)c3)ncnc2cn1	62	120	42	94	62	95% (inactive)	63	13	31	107
N#CC(C#N)=C(N)/C(C#N)=C/c1ccc(O)cc1			95				116	119	76	132
O=C1c2ccccc2-[n+]2ccc3c([nH]c4ccccc43)c21	85	96	69	114	116	100% (inactive)	92	84	67	95
NC(=O)c1ccc2[nH]c(-c3ccc(Oc4ccc(Cl)cc4)cc3)nc2c1	94	94	106	110	128	102% (inactive)	89	93	126	91
N#Cc1cnc2cnc(NCc3cccnc3)cc2c1Nc1ccc(F)c(Cl)c1	89		132	99	100				128	
COc1cc2ncnc(N3CCN(C(=O)Nc4ccc(Oc5ccccc5)cc4)CC3)c2cc1OC	102	146	100	114		110% (inactive)	98	112	145	108
CC(=O)c1ccc(N2CCOCC2)cc1O	101	107	93		106	105% (inactive)			107	
Oc1c2ccccc2c2c3c(cccc13)N=N2	29	81	104	101	95		89	55	97	52
